Assay results published in the supplement of paper PMC10849652.
Of roughly 8,800 targets only a part is listed; those with a hit were picked by preference. About 0.5% of all pairs of compound and target were hits. Values without a mark were called inactive.

What was measured:
Assay in all cases: log2 fold change, soluble protein after heating vs DMSO (PISA); higher = thermal stabilisation; K562 lysate, 10 uM; active = over 0.2 and 3.5 SD of the protein, either way, in both replicates (recomputed)
nilotinib = compound: Cc1cn(-c2cc(NC(=O)c3ccc(C)c(Nc4nccc(-c5cccnc5)n4)c3)cc(C(F)(F)F)c2)cn1 [nilotinib]
Summary of the method: (§1)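 To prepare the extract, K562 pellets were dounce-homogenised in PBS pH 7.4 with 1 mM MgCl2, giving crude material at 1 mg/mL protein. This was treated with 10 μM compound for 30 min, then heated in aliquots for 3 min over 48°C-58°C before pooling and addition of NP-40 to 0.5% at 4°C. Centrifugation at 21,000xg for 90 min left soluble protein in the supernatant, which TMTpro 16plex LC-MS/MS quantified with equalised channel sums. Results are log-two fold changes in thermal stability compared with solvent controls, from duplicates.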

[1] = compound: Cc1nc(Nc2n[nH]c3c2CN(C(=O)N[C@H](CN(C)C)c2ccccc2)C3(C)C)c2sccc2n1
Summary of the method: as §1

dasatinib = compound: Cc1nc(Nc2ncc(C(=O)Nc3c(C)cccc3Cl)s2)cc(N2CCN(CCO)CC2)n1 [dasatinib]
Summary of the method: as §1

[2] = compound: Cc1ncc(-c2ccnc(Nc3ccc(S(C)(=O)=O)cc3)n2)n1C(C)C
Summary of the method: as §1

[3] = compound: Cn1cc(-c2ccc3c(c2)CCN3C(=O)Cc2cccc(C(F)(F)F)c2)c2c(N)ncnc21
Summary of the method: as §1

quisinostat = compound: Cn1cc(CNCC2CCN(c3ncc(C(=O)NO)cn3)CC2)c2ccccc21 [quisinostat]
Summary of the method: as §1

tipifarnib = compound: Cn1cncc1[C@@](N)(c1ccc(Cl)cc1)c1ccc2c(c1)c(-c1cccc(Cl)c1)cc(=O)n2C [tipifarnib]
Summary of the method: as §1

[4] = compound: NC(=O)Nc1cc(-c2cccc(F)c2)sc1C(=O)N[C@H]1CCCNC1
Summary of the method: as §1

[5] = compound: NC(=O)c1cnc(N[C@@H]2CCCC[C@@H]2N)nc1Nc1cccc(-n2nccn2)c1
Summary of the method: as §1

[6] = compound: NC1(c2ccc(-c3nc4ccn5c(=O)[nH]nc5c4cc3-c3ccccc3)cc2)CCC1
Summary of the method: as §1

[7] = compound: NCC(=O)Nc1ccc(-n2nc(C(F)(F)F)cc2-c2ccc3c(ccc4ccccc43)c2)cc1
Summary of the method: as §1

vorinostat = compound: O=C(CCCCCCC(=O)Nc1ccccc1)NO [vorinostat]
Summary of the method: as §1

silmitasertib = compound: O=C(O)c1ccc2c(c1)nc(Nc1cccc(Cl)c1)c1ccncc12 [silmitasertib]
Summary of the method: as §1

[8] = compound: O=C1NC(=O)C(c2cnc3ccccn23)=C1c1cn2c3c(cc(F)cc13)CN(C(=O)N1CCCCC1)CC2
Summary of the method: as §1

entospletinib = compound: c1cn2cc(-c3ccc4cn[nH]c4c3)nc(Nc3ccc(N4CCOCC4)cc3)c2n1 [entospletinib]
Summary of the method: as §1

Chain of UniProt P49915 (P49915 whole entry, looked up): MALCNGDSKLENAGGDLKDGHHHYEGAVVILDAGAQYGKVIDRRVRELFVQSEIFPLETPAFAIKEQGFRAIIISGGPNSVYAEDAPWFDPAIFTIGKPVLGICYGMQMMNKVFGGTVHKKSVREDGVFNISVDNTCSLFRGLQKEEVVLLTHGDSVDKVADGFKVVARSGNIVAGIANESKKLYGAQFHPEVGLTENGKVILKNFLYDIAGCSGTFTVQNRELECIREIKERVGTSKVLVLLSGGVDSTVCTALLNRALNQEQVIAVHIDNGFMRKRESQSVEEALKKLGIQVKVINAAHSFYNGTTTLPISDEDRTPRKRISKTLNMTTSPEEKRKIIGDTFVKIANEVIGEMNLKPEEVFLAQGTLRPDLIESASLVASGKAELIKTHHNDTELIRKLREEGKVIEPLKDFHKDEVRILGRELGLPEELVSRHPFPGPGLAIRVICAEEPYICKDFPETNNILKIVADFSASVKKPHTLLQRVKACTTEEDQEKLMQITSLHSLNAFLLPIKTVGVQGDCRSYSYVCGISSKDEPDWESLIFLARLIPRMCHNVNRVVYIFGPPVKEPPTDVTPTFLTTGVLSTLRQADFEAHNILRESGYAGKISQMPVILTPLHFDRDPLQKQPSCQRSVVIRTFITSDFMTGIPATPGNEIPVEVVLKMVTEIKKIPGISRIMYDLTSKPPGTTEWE
Chain of UniProt Q99729 (Q99729 whole entry, looked up): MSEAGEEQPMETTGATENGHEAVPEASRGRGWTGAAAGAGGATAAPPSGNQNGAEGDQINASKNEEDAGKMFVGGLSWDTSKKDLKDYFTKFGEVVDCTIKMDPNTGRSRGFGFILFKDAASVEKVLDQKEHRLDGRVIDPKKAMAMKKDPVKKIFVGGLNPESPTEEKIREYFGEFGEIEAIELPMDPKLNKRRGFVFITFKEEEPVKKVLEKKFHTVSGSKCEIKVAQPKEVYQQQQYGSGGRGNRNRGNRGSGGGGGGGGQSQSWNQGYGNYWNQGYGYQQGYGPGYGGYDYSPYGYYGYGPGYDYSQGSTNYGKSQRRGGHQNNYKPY
Chain of UniProt Q9Y223 (Q9Y223 whole entry, looked up): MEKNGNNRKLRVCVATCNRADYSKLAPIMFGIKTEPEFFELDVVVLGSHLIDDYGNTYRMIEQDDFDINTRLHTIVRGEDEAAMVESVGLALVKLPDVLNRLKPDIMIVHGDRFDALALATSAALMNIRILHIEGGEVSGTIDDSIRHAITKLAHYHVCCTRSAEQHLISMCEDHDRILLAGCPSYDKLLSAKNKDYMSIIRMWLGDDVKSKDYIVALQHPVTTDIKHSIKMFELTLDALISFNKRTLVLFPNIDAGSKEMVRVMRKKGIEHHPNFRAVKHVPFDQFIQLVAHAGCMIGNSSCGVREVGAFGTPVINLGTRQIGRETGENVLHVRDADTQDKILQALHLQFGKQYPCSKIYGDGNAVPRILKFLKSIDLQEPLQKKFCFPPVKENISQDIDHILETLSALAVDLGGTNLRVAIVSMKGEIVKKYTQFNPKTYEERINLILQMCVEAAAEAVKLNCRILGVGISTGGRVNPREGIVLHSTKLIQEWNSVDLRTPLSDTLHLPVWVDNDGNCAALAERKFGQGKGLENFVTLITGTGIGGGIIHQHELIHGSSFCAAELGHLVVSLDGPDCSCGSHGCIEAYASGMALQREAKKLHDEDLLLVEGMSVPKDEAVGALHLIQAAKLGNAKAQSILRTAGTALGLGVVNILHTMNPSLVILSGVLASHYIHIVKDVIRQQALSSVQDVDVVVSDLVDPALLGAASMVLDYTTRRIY
Chain of UniProt Q14527 (Q14527 whole entry, looked up): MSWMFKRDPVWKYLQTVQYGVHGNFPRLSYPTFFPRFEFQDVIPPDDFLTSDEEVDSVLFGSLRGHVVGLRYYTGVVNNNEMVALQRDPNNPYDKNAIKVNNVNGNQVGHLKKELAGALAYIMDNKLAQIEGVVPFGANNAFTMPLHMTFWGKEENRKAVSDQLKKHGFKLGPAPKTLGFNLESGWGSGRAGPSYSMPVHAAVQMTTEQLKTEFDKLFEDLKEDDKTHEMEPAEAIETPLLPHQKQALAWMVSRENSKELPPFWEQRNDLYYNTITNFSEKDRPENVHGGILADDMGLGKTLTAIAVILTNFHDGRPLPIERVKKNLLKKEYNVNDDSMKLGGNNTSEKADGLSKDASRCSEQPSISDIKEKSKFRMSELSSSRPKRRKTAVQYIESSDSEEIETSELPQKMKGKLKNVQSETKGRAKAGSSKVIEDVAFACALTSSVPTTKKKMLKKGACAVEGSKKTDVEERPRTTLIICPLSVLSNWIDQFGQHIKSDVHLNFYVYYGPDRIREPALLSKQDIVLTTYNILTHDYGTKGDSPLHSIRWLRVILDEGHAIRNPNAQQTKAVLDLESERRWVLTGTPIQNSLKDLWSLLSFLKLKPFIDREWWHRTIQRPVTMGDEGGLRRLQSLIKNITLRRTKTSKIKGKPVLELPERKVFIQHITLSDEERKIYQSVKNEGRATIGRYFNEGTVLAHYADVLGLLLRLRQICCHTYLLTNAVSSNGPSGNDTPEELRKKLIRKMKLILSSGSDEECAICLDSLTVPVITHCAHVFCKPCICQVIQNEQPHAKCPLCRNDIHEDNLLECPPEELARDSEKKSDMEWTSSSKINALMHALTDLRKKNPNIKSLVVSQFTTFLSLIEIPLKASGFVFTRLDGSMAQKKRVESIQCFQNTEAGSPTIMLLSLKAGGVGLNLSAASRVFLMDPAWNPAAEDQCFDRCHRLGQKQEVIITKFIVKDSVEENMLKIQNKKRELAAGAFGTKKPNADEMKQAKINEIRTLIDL
Chain of UniProt P15104 (P15104 whole entry, looked up): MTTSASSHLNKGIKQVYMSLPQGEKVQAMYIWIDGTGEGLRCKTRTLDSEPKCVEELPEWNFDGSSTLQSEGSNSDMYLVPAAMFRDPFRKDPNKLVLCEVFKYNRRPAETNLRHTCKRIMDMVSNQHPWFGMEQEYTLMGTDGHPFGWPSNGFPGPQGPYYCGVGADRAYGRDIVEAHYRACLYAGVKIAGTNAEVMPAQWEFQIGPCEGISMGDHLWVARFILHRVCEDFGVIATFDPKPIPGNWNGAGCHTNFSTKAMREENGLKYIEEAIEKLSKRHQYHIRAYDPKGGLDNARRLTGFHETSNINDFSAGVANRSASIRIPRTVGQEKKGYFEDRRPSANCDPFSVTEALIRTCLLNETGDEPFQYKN
Chain of UniProt P15260 (P15260 whole entry, looked up): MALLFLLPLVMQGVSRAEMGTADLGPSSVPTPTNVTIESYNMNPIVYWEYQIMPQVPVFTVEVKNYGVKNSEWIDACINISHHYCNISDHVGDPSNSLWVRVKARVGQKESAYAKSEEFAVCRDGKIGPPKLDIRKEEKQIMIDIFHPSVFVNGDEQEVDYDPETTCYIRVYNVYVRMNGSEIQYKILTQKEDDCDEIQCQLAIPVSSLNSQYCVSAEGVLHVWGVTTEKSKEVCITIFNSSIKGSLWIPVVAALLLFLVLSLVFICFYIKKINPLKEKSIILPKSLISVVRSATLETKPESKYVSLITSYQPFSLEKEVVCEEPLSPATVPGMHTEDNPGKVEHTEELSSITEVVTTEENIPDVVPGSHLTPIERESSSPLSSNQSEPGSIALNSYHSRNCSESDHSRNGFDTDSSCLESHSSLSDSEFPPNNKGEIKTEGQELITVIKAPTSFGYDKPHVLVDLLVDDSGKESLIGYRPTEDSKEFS
Chain of UniProt P55795 (P55795 whole entry, looked up): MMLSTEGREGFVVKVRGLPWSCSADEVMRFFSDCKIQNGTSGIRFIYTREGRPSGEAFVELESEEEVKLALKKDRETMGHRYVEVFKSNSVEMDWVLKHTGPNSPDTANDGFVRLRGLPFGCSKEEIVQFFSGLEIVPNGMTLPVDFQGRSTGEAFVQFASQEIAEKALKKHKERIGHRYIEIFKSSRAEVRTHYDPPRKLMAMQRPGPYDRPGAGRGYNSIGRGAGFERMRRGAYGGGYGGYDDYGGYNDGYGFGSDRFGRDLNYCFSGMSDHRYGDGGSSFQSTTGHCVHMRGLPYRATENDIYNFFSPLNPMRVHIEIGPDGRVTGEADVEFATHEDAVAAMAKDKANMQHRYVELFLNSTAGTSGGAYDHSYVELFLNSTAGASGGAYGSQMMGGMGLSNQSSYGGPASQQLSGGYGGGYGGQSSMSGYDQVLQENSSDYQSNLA
Chain of UniProt Q7Z4H7 (Q7Z4H7 whole entry, looked up): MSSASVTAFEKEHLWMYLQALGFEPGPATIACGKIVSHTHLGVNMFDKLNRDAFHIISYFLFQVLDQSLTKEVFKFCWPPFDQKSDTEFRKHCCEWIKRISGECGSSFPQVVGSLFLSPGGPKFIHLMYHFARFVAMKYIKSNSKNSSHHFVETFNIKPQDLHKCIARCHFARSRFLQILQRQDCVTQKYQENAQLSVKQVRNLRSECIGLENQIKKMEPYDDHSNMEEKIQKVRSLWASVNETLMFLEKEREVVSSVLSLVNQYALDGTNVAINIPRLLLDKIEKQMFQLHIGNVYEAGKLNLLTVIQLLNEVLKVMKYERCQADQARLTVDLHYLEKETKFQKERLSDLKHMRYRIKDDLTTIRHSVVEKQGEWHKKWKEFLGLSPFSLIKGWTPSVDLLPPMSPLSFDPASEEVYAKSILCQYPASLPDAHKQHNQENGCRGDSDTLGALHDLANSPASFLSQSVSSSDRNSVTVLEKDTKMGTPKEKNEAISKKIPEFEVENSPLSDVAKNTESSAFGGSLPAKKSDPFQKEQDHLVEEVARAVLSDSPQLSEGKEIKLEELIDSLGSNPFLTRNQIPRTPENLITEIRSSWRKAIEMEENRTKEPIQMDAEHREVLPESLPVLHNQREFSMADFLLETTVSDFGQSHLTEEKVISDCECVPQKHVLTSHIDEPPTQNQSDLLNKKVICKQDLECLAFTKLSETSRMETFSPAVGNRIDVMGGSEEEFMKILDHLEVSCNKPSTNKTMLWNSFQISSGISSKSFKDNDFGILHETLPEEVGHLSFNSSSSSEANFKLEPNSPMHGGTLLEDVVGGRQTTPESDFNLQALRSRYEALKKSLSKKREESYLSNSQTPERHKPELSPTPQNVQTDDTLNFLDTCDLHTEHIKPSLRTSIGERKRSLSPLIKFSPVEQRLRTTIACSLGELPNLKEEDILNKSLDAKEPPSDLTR

Row | Target | log2 fold change (nilotinib) | log2 fold change [1] | log2 fold change (dasatinib) | log2 fold change [2] | log2 fold change [3] | log2 fold change (quisinostat) | log2 fold change (tipifarnib) | log2 fold change [4] | log2 fold change [5] | log2 fold change [6] | log2 fold change [7] | log2 fold change (vorinostat) | log2 fold change (silmitasertib) | log2 fold change [8] | log2 fold change (entospletinib)
1 | GOLGA6B (UniProt A6NDN3) | 0.039 | -0.102 | 0.009 | -0.075 | 0.161 | -0.355 | 0.051 | 0.106 | -0.008 | -0.082 | 0.019 | 0.117 | -0.002 | 0.353 (active) | -0.084
2 | ILKAP (UniProt Q9H0C8) | 0.023 | -0.01 | 0.025 | -0.094 | -0.009 | 0.011 | -0.005 | 0.005 | 0.026 | 0.044 | -0.05 | -0.288 (active) | 0.053 | -0.024 | -0.001
3 | GTF2H1 (UniProt P32780) | 0.009 | 0.013 | -0.012 | -0.04 | 0.043 | -0.064 | 0.084 | 0.06 | 0.037 | -0.036 | -0.019 | -0.412 (active) | 0 | -0.024 | 0.035
4 | INTS3 (UniProt Q68E01) | -0.007 | 0.007 | -0.05 | -0.045 | 0.005 | -0.038 | 0.09 | 0.028 | -0.002 | -0.028 | 0.049 | -0.244 (active) | 0.015 | -0.063 | 0.009
5 | ISY1 isoform 1 (UniProt Q9ULR0) | 0.012 | 0.026 | 0.002 | -0.024 | -0.082 | -0.036 | -0.018 | 0.014 | -0.012 | -0.01 | -0.163 | 0.05 | 0.032 | -0.01 | -0.02
6 | IFNGR1 (UniProt P15260) | 0.227 | -0.068 | -0.018 | 0.133 | -0.125 | 0.047 | -0.08 | 0.013 | 0.084 | -0.101 | 0.15 | 0.147 | -0.006 | 0.046 | -0.042
7 | HECTD4 (UniProt J3KPF0) | 0.014 | -0.009 | -0.077 | -0.007 | 0.037 | -0.145 | 0.016 | 0.02 | 0.011 | 0.017 | 0.051 | -0.472 (active) | -0.003 | 0.032 | 0.001
8 | GNE isoform 2 (UniProt Q9Y223) | -0.013 | -0.003 | 0.003 | -0.081 | 0.025 | -0.042 | 0.008 | 0.061 | -0.008 | -0.006 | 0.056 | -0.443 (active) | 0.023 | 0.012 | 0.017
9 | HNRNPAB isoform 3 (UniProt Q99729) | -0.012 | 0.026 | 0.022 | 0.024 | -0.028 | 0.026 | 0.006 | 0 | -0.005 | 0.012 | 0.067 | 0.189 | -0.01 | 0.008 | -0.019
10 | KATNBL1 (UniProt Q9H079) | -0.057 | -0.143 | 0.068 | -0.159 | -0.073 | 0.035 | 0.198 | 0.158 | 0.017 | 0.023 | 0.111 | -0.176 | -0.02 | 0.144 | 0.234
11 | GMPS (UniProt P49915) | -0.006 | -0.019 | -0.016 | 0 | 0 | 0.041 | -0.008 | 0.001 | 0.001 | 0.009 | 0.017 | -0.553 (active) | 0.028 | 0.002 | 0.01
12 | HLTF (UniProt Q14527) | -0.039 | 0.004 | -0.041 | -0.051 | 0.05 | 0.021 | -0.148 | 0.102 | 0.055 | -0.085 | 0.046 | -0.246 (active) | 0.101 | -0.101 | 0.017
13 | HMGN5 (UniProt P82970) | 0.029 | 0.001 | 0.03 | 0.019 | -0.003 | 0.074 | 0.04 | -0.042 | -0.027 | -0.003 | -0.014 | 0.14 | 0.002 | -0.005 | 0.002
14 | HAUS6 (UniProt Q7Z4H7) | -0.022 | -0.008 | -0.057 | 0.022 | 0.038 | -0.066 | 0.053 | 0.035 | -0.055 | -0.004 | -0.057 | -0.3 (active) | 0.014 | 0.007 | 0.015
15 | GLUL (UniProt P15104) | -0.008 | -0.012 | 0.054 | -0.026 | -0.002 | 0.071 | 0.027 | -0.032 | 0.009 | -0.003 | 0.008 | 0.13 | 0.006 | -0.096 | 0.116
16 | ICAM2 (UniProt P13598) | 0.081 | -0.077 | 0.013 | 0.012 | -0.035 | 0.007 | -0.016 | -0.018 | -0.004 | 0.018 | -0.016 | 0.148 | -0.029 | -0.021 | -0.018
17 | HNRNPH2 (UniProt P55795) | -0.07 | 0.04 | 0.049 | 0.071 | 0.003 | -0.147 | -0.003 | 0.014 | -0.037 | -0.113 | -0.008 | -0.243 (active) | 0.005 | -0.054 | 0.002
18 | GSE1 (UniProt Q14687) | -0.017 | 0.007 | -0.064 | 0.036 | -0.005 | -0.093 | -0.02 | 0.059 | 0.012 | 0.029 | 0.029 | -0.286 (active) | -0.006 | -0.006 | -0.017
19 | IMPDH1 isoform 6 (UniProt P20839) | 0.008 | -0.034 | -0.033 | 0.015 | -0.006 | -0.121 | -0.017 | -0.007 | -0.008 | -0.012 | 0.029 | -0.897 (active) | -0.003 | 0.004 | 0.023
20 | HADH isoform 2 (UniProt Q16836) | -0.028 | 0.049 | 0.288 (active) | 0.031 | 0.008 | 0.124 | 0.032 | -0.006 | 0.029 | -0.031 | 0 | -0.029 | 0.005 | 0.006 | 0.022
21 | HDAC10 (UniProt Q969S8) | -0.009 | 0.023 | -0.104 | 0.032 | 0.144 | 0.245 | -0.123 | 0.092 | 0.111 | -0.001 | 0.147 | 0.211 | 0.156 | -0.032 | 0.053
